Measured values reported in the supplement of paper PMC9801561.
Values without a mark were called inactive.

tested on: Escherichia coli Nissle 1917; assay: DuctApe activity index of respiration/growth curve (0 no growth to 9 maximum) (index 0-9); higher = more growth / nutrient utilisation, active = 3 or more; extreme values may be limits of the assay; settings: nutrient role: sole nitrogen source (pyruvate carbon); incubation: 48 h, 37 °C
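Note: biolog PM4 phosphorus and sulfur plates, tetrazolium violet dye reduction read in the OmniLog every 15 min, kinetic curves scored by DuctApe, each plate run in triplicate.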

Compound	DuctApe activity index
CC(C)[C@H](N)C(=O)O [L-Valine]	4 (active)
N[C@@H](CS)C(=O)O [L-Cysteine]	8.67 (active)
CC(=O)N[C@@H]1C(O)O[C@H](CO)[C@@H](O)[C@@H]1O (stereo partly drawn) [N-Acetyl-D-Mannosamine]	2.33
NCC(=O)O [Glycine]	6 (active)
N[C@@H](CC(=O)O)C(=O)O [L-Aspartic acid]	8.33 (active)
Nc1ncnc2c1ncn2[C@@H]1O[C@H](CO)[C@@H](O)[C@H]1O [Adenosine]	7.33 (active)
NCCCC(=O)O [g-Amino-N-Butyric acid]	4 (active)
CC[C@H](C)[C@H](N)C(=O)O [L-Isoleucine]	1
O=C1CC[C@@H](C(=O)O)N1 [L-Pyroglutamic acid]	0
N[C@@H](Cc1ccccc1)C(=O)O [L-Phenylalanine]	6 (active)
O=C(O)[C@@H]1CCCN1 [L-Proline]	6 (active)
CC(=O)N[C@H]1C(O)O[C@H](CO)[C@H](O)[C@@H]1O (stereo partly drawn) [N-Acetyl-D-Galactosamine]	2.33
C[C@H](N)C(=O)NCC(=O)O	8 (active)
N[C@@H](CCO)C(=O)O [L-Homoserine]	1.33
CC(=O)N[C@@H]1[C@@H](O)[C@H](O)[C@@H](CO)O[C@@H]1O [N-Acetyl-D-Glucosamine]	2.33
CC(=O)N[C@@H](CCC(=O)O)C(=O)O [N-Acetyl-L-Glutamic acid]	0
CSCC[C@H](N)C(=O)O [L-Methionine]	6 (active)

same assay, conditions: nutrient role: sole phosphorus source (pyruvate carbon); incubation: 48 h, 37 °C

Compound	DuctApe activity index
O=C[C@H](O)[C@@H](O)[C@H](O)[C@H](O)COP(=O)(O)O [D-Glucose-6-Phosphate]	8.67 (active)
O=P(O)(O)OC[C@H](O)CO (racemic) [DL-a-Glycerol Phosphate]	8.67 (active)
O=P(O)(O)O[C@H]1O[C@H](CO)[C@@H](O)[C@H](O)[C@H]1O [D-Glucose-1-Phosphate]	8.33 (active)

same assay, conditions: nutrient role: sole sulfur source (pyruvate carbon); incubation: 48 h, 37 °C

Compound	DuctApe activity index
CSCC[C@H](NC(=O)CN)C(=O)O	7 (active)
N[C@@H](CS)C(=O)O [L-Cysteine]	7.33 (active)
CSCC[C@H](N)C(=O)O [L-Methionine]	7 (active)
